Data published in PubChem BioAssay (NCATS).
Several values for one entry are separate records, joined by “and”; a condition that tells them apart may be missing. Equal entries are not always repeated. Results filed as inconclusive are left out. Activity calls are given as the source filed them. Unless noted, calls come from the whole dose curve; as a rule, active = well fitted curve in the direction sought with a large enough effect; inconclusive = small, poorly fitted or top-dose-only effect, or another doubt; inactive = no such curve, though single readings can be large; an effect the other way counts as inactive or inconclusive.

Assays:
[1] = target: Cytochrome P450 1A2 (Homo sapiens) (UniProt P05177); assay: p450-cyp1a2 (AID 410; calls by dose curve; note: potency is the fitted concentration of half-maximal effect;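 for activity change, negative = inhibition: -100% = full effect of reference inhibitor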)
In short: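 Luminescent readout of luciferin formed from Luciferin-ME by human CYP1A2; data normalized against complete inhibition by 57 uM furafylline. Enzyme 20nM, substrate 100uM at Km, 100mM KPO4 buffer, 60 min reaction at room temperature.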

[2] = NFAT Signaling Pathway (AID 444; active = well fitted curve in either direction with a large enough effect, not every such curve was filed as active;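 note: carbachol stimulus at about its EC50 of 1 µM final; % is set by controls: 0 for no effect and ±100 for the full control effect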); conditions: Jurkat NFAT-bla M1, carbachol, beta-lactamase ratio, 5 h; at 7.69 µM (top of the series) unless noted
In short: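 Jurkat cells carrying an NFAT-driven β-lactamase reporter and co-transfected muscarinic M1 receptor were treated with compound plus carbachol (1 uM final, an EC50 level) for 5 h at 37 °C. CCF4 loading followed for 1 h at RT; 460/530 nm ratio gave %activity.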

[3] = target: Glucocorticoid receptor (Homo sapiens) (UniProt P04150); assay: GR-GFP Redistribution (AID 450;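 active = compounds whose dose series gives a full or clear partial fitted curve of increased nuclear translocation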; note: potency is the fitted concentration of half-maximal effect); conditions: U2OS GR-GFP nuclear translocation, laser cytometry, 2 h
[4] = target: Glucocorticoid receptor (Homo sapiens) (UniProt P04150); assay: GR-EFC Redistribution (AID 451; calls by dose curve; note: potency is the fitted concentration of half-maximal effect); conditions: CHO-K1 GR-EFC translocation, beta-gal luminescence, 2 h
In short: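 CHO-K1 cells stably expressing nuclear-localized β-gal enzyme acceptor and GR fused C-terminally to the enzyme donor fragment; ligand-driven nuclear translocation restores β-gal by complementation. Compounds titrated up to 46 uM final, 2 h at 37 °C; luminescence read.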

[5] = target: Mitogen-activated protein kinase 10 (Mus musculus) (UniProt Q61831); assay: JNK3 AlphaScreen Assay (AID 530; active = well fitted curve in either direction with a large enough effect, not every such curve was filed as active;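 note: kinase came from lysate of stimulated human HepG2 cells; signal reports phosphorylation of biotinylated GST-cJun 1-79 at Ser73 with 10 µM ATP; % is set by controls: 0 for no effect and ±100 for the full control effect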)
In short: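 Inhibitors reduce antibody binding to phosphorylated biotin-cJun, lowering AlphaScreen luminescence. Lysates from HepG2 cells pre-activated by IL-1beta plus TNF-alpha supplied JNK3; compounds were titrated.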

[6] = target: 3',5'-cyclic-AMP phosphodiesterase 4B (Homo sapiens) (UniProt Q07343); assay: qHTS Assay for Inhibitors of PDE-IV (AID 607; active = well fitted activation curve with a large enough effect in the main read-out, with a control signal flat, not every such curve was filed as active; note: % of control where 0% means no effect)
In short: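 Live HEK293 cells with a modified cyclic nucleotide-gated (CNG) channel report intracellular cAMP via membrane-potential dye fluorescence (ex 535/em 590 nm). Endogenous PDE-IV was targeted. Compounds were tested at up to 22.9 uM final; RO 20-1724 100 uM served as control.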

[7] = target: Cytochrome P450 3A4 (Homo sapiens) (UniProt P08684); assay: qHTS Assay for Activators of Cytochrome P450 3A4 (AID 885); note: nearly all actives have a fitted effect of over 65% in size
In short: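 Quantitative HTS format: compounds preincubated with 20nM human CYP3A4 and Luciferin-PPXE substrate at KM, reaction started by NADPH regeneration, stopped after 60 min, luciferase luminescence read 20 min later.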

[8] = Primary qHTS for small molecule stabilizers of the endoplasmic reticulum resident proteome: Secreted ER Calcium Modulated Protein (SERCaMP) assay (AID 1508630); note: % is set by controls: 0 for no effect and ±100 for the full control effect
In short: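 GLuc-SERCaMP-expressing SH-SY5Y cells, pretreated 16 h with compound, are challenged with thapsigargin to empty ER calcium stores; after 4 h, coelenterazine is added directly to the medium and luminescence is imaged.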

[9] = target: Cytochrome P450 3A4 (Homo sapiens) (UniProt P08684); assay: qHTS Assay for Inhibitors and Substrates of Cytochrome P450 3A4 (AID 884); note: nearly all actives have a fitted effect of over 50% in size; note: potency is the fitted concentration of half-maximal effect
In short: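 20 nM human CYP3A4 with 25 uM Luciferin-PPXE (at KM) in 200 mM KPO4, preincubated 10 min with compound; NADPH regeneration started a 60 min RT reaction. Luciferin detected by luminescence, normalized to 57 uM ketoconazole as full inhibition.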

[10] = Confirmation and Secondary Assay for Modulators of Hemoglobin Beta Chain Splicing at IVS2 654 locus (AID 910);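 note: per-well total GFP intensity by laser scanning cytometry after 2-day treatment; % of control where 0% means no effect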
In short: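 HeLa cells stably carrying EGFP interrupted by mutant beta-globin IVS2-654 intron (CMV-driven) were treated with compound for 2 days at 37C; corrected splicing was scored as total peak GFP intensity per well (488 nm excitation, 500-520 nm emission).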

[11] = target: Ubiquitin carboxyl-terminal hydrolase 1 (Homo sapiens) (UniProt O94782); assay: Inhibitors of USP1/UAF1: Pilot qHTS (AID 504865); note: nearly all actives have a fitted effect of over 35% in size; note: potency is the fitted concentration of half-maximal effect
In short: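 Enzyme-free wells gave the negative control, while test wells held 1nM USP1/UAF1 preincubated with compound for 15 min at room temperature. Ub-Rho at 150nM final started the reaction, and fluorescence at 480/540 nm was recorded kinetically.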

[12] = qHTS Assay for Lipid Storage Modulators (AID 1519; calls by dose curve); conditions: Drosophila S3 cells, BODIPY lipid droplet/cell ratio, laser cytometry, cells loaded with oleic acid
In short: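 Cells seeded at 5,000 per well were treated with compounds over a concentration series and loaded with oleic acid (400 uM, as added). Lipid droplet fluorescence (488 nm excitation, 500-530 nm channel) was read by laser-scanning cytometry and normalized to 20 uM Triacsin C.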

[13] = AP1 Signaling Pathway (AID 357; active = well fitted curve in either direction with a large enough effect, not every such curve was filed as active;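 note: ME-180 reporter cells stimulated with EGF at its EC50 level; % is set by controls: 0 for no effect and ±100 for the full control effect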); conditions: ME-180 AP-1-bla reporter, EGF-induced, beta-lactamase ratio, 5 h; at 7.69 µM (top of the series) unless noted
In short: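 Beta-lactamase reporter under AP-1 response element, ME-180 background. Stimulus: EC50 EGF. Compound exposure 5 h, 37 °C. Detection: CCF4, 2.5 h RT, 460/530 nm. Values: AC50 from titration.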

[14] = Stat Signaling Pathway (AID 446; active = well fitted curve in either direction with a large enough effect, not every such curve was filed as active); conditions: ME-180 (cervical carcinoma) SIE beta-lactamase reporter, IL-6 stimulated, 5 h; at 7.69 µM (top of the series) unless noted
In short: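 IL-6/STAT signaling read in ME-180 cells via an SIE beta-lactamase reporter. Stimulus was 40 pM IL-6 (its AC50) for 5 hrs, so both activation and inhibition register.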

[15] = target: Lysosomal acid glucosylceramidase (Homo sapiens) (UniProt P04062); assay: Glucocerebrosidase-p2 (AID 348; in the data active = potency below about 10 µM; note: potency is the fitted concentration of half-maximal effect); conditions: purified GBA, blue fluorogenic substrate, 40 min
In short: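 Compounds titrated from 0.6 nM upwards against 0.2 nM enzyme in pH 5.9 citric acid/KH2PO4, taurocholate, tween-20; blue fluorogenic substrate 80 uM, 40 min room temperature, stopped and read Ex 365/Em 440 for AC50.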

[16] = target: Rap guanine nucleotide exchange factor 3 (Homo sapiens) (UniProt O95398); assay: Confirmatory qHTS for antagonist of cAMP-regulated guanine nucleotide exchange factor 3 (EPAC1) (AID 1645880);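 note: plate controls were DMSO only for no effect and full effect of the ATA control for full effect; nearly all actives have a fitted effect of over 55% in size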
In short: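 Nucleotide exchange uses 100 nM EPAC1, 250 nM RAP1B-BODIPY-GDP and 50 uM GDP, with compounds in a concentration-titration series. After 5 min at room temperature, fluorescence (480 nm ex/540 nm em) is read every 5 min for 30 min. Data are normalized to control ATA and DMSO.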

[17] = target: Rap guanine nucleotide exchange factor 3 (Homo sapiens) (UniProt O95398); assay: Confirmatory qHTS for agonist of cAMP-regulated guanine nucleotide exchange factor 3 (EPAC1) (AID 1645881);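 note: EPAC1 catalysed release of BODIPY-GDP from Rap1B seen as fluorescence loss; 100% = effect of cAMP agonist control; nearly all actives have a fitted effect of over 75% in size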
[18] = target: Rap guanine nucleotide exchange factor 4 (Homo sapiens) (UniProt Q8WZA2); assay: Confirmatory qHTS for agonist of cAMP-regulated guanine nucleotide exchange factor 4 (EPAC2) (AID 1645884);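 note: nucleotide exchange releases bodipy-GDP from Rap1 and this lowers its fluorescence; % is set by controls: 0 for no effect and ±100 for the full control effect; nearly all actives have a fitted effect of over 65% in size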
[19] = target: Rap guanine nucleotide exchange factor 4 (Homo sapiens) (UniProt Q8WZA2); assay: Confirmatory qHTS for antagonist of cAMP-regulated guanine nucleotide exchange factor 4 (EPAC2) (AID 1645885); note: % is set by controls: 0 for no effect and ±100 for the full control effect; nearly all actives have a fitted effect of over 25% in size
[20] = Confirmation and Secondary Assay for Modulators of Hemoglobin Beta Chain Splicing at IVS2 705 locus (AID 930);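 note: HeLa cells stably expressing the EGFP-705 splicing reporter; GFP fluorescence per well restored by corrected splicing of the IVS2-705 intron in EGFP; % of control where 0% means no effect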
In short: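 Stable HeLa line with EGFP disrupted by mutant beta-globin intron 2 (705). Overnight attachment, then 2 days of compound at 37C, 5% CO2. Signal: peak GFP intensity summed over objects 5-250 µm.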

[21] = measured here: cell count channel max response
[22] = measured here: lipid channel max response

Sequence of Glucocorticoid receptor (Homo sapiens) (P04150 whole entry, looked up, the tested form may be a part): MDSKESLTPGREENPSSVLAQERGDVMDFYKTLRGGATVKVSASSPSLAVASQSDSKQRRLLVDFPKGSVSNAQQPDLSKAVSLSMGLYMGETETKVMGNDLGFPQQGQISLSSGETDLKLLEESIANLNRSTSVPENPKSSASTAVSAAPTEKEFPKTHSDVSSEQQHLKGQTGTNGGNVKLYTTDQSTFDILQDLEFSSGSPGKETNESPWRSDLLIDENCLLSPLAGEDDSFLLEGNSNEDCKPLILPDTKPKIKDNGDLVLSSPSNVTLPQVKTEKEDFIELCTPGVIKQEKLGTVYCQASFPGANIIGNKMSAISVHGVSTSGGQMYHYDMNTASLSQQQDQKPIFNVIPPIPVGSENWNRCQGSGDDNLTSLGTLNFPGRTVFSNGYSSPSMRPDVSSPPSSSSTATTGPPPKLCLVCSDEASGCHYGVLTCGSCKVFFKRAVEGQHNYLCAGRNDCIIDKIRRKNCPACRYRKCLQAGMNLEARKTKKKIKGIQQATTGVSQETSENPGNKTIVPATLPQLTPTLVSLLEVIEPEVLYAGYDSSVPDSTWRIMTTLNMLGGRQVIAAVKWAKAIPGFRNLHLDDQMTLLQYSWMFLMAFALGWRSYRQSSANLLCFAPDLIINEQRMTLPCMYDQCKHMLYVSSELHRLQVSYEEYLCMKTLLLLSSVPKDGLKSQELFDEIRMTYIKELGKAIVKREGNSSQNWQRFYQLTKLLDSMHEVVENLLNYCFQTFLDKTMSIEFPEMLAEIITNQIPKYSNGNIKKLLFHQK
Sequence of Cytochrome P450 1A2 (Homo sapiens) (P05177 whole entry, looked up): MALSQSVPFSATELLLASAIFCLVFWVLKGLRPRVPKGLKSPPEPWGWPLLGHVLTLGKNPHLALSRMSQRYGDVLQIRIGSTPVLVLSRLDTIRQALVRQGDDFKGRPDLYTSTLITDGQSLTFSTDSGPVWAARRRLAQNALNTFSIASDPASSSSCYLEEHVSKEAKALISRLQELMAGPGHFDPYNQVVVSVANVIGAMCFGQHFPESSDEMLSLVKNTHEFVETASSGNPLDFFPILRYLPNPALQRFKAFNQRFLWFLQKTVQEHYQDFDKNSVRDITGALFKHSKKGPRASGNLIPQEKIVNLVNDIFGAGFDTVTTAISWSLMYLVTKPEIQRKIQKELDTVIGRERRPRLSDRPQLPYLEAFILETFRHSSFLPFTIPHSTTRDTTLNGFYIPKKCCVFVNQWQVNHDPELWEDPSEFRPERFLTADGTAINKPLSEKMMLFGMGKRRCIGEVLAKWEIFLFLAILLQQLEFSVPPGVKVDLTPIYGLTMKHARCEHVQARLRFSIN
Sequence of 3',5'-cyclic-AMP phosphodiesterase 4B (Homo sapiens) (Q07343 whole entry, looked up): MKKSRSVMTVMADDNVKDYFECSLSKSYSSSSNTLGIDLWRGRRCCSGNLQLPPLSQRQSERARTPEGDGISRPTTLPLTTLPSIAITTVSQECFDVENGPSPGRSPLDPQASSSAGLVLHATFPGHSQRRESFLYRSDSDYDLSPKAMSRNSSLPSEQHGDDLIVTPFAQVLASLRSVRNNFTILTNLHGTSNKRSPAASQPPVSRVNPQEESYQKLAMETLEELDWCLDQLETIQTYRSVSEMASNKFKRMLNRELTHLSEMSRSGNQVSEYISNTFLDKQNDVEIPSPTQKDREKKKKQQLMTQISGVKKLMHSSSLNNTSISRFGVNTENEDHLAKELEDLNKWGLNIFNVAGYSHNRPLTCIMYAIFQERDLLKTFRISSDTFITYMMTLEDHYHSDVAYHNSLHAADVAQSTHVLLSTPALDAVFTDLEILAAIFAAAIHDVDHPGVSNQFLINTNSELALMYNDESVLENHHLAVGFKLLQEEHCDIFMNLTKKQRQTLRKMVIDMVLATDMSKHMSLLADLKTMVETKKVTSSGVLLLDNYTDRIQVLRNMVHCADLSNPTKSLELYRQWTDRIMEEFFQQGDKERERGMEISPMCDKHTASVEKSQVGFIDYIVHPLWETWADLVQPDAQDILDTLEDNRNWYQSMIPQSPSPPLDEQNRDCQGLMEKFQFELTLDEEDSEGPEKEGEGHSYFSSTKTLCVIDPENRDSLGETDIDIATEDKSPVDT
Sequence of Rap guanine nucleotide exchange factor 3 (Homo sapiens) (O95398 whole entry, looked up): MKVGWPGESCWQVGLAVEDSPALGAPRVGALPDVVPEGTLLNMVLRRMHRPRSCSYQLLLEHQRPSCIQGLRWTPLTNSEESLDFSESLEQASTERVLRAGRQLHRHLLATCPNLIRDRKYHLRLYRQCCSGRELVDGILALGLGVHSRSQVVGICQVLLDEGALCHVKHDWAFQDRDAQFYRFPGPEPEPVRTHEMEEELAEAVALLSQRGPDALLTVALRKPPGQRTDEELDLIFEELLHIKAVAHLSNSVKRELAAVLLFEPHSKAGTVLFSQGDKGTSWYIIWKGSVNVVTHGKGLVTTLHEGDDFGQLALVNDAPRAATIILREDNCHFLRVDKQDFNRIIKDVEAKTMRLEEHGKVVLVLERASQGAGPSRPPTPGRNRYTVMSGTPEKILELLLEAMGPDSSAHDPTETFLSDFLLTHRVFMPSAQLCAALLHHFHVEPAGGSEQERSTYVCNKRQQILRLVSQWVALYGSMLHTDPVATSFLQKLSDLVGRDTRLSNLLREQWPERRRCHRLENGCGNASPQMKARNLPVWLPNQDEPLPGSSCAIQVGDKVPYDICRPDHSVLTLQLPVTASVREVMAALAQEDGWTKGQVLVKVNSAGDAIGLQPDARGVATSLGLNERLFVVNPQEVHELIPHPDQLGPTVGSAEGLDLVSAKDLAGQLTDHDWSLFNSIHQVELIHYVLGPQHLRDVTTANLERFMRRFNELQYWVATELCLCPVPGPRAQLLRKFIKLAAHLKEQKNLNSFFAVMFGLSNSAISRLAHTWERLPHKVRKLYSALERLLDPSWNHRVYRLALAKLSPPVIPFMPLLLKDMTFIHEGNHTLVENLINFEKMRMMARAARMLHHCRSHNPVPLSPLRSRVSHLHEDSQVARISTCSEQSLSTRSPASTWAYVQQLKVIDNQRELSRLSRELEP
Sequence of Rap guanine nucleotide exchange factor 4 (Homo sapiens) (Q8WZA2 whole entry, looked up): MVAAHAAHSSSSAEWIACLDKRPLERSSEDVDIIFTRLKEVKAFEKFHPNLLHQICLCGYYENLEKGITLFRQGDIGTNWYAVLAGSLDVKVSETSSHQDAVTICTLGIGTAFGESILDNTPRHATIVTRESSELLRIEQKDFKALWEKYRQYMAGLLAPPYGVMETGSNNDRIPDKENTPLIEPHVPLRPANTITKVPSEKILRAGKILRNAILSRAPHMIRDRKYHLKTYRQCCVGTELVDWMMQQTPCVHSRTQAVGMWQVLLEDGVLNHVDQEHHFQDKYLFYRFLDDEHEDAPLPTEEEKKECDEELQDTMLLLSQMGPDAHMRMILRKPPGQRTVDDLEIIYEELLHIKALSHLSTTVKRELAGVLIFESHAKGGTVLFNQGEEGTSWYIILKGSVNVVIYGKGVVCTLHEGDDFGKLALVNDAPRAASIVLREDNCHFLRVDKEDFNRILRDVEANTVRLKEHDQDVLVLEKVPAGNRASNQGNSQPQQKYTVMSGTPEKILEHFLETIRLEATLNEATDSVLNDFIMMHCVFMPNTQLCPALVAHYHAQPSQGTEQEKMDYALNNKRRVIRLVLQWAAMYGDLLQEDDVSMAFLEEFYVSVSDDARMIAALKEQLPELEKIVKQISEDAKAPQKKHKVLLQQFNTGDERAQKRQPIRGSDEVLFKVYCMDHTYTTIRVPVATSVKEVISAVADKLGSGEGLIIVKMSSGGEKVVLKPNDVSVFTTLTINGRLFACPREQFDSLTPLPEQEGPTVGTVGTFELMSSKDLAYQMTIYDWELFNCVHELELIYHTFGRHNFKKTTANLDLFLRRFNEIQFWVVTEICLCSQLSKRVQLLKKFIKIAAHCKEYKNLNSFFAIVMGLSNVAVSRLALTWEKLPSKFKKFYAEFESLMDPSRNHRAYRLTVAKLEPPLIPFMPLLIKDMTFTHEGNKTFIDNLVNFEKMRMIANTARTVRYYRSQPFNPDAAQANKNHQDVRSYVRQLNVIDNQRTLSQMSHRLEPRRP
Sequence of Ubiquitin carboxyl-terminal hydrolase 1 (Homo sapiens) (O94782 whole entry, looked up): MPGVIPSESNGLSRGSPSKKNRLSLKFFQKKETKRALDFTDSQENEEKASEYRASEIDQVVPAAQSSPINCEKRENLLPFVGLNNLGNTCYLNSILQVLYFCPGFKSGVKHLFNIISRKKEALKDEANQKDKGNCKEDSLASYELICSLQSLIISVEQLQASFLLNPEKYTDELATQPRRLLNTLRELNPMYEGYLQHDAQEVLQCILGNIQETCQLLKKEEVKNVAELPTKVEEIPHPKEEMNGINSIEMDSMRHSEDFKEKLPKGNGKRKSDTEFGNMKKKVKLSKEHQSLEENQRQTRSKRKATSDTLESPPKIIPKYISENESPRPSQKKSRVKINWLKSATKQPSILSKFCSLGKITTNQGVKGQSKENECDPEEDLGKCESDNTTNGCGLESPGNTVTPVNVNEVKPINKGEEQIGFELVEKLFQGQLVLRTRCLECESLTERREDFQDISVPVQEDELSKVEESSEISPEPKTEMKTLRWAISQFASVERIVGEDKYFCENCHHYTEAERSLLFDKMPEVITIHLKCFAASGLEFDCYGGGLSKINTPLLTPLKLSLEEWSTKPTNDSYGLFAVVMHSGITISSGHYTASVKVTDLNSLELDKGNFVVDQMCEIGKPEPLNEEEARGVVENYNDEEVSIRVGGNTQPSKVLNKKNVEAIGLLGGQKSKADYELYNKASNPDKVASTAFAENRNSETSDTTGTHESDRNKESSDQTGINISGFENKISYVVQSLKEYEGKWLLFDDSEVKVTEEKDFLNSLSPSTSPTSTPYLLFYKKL

Oc1cc2c(c(Cl)c1O)CCNC[C@H]2c1ccccc1
inactive: Potency [1] | activity change, negative = inhibition [2] -20.4% [at 38 µM] | Potency [3] > 46 µM | Potency [4] > 46 µM | Potency [5] | Potency [6] | Potency [7] | outcome [8]

COc1ccc2[nH]cc(CCNc3nc(-c4ccc(C(=O)N(C)C)cc4)nc4ccccc34)c2c1
active: Potency [1] 15.8 µM | Potency [9] 2.51 µM
inactive: Potency [3] > 46 µM | Potency [4] > 46 µM | Potency [5] | Potency [6] | Potency [7] | Potency [10] | Potency [11] | outcome [8]

CC(=O)NC(C(=O)O)C(C)(C)SN=O (configuration not stated)
inactive: activity change, negative = inhibition ([12]; at 57.5 µM (top of the series)) 0.182%
6.33%: max response [12, 21]
9%: max response [12, 22]

COc1cc(/C=C/C(=O)/C=C(O)/C=C/c2ccc(O)c(OC)c2)ccc1O
inactive: Potency [7] | outcome [8]
active: Potency [11] 12.6 µM and 31.6 µM

CC[C@@]12CCCN3CCc4c(n(c5ccccc45)[C@](O)(C(=O)OC)C1)[C@H]32
4.14% and 0.607% and 6.95%: max response [12, 22]
5.49% and 0.925% and 3.19%: max response [12, 21]
inactive: activity change, negative = inhibition [13] 13.8% [at 17.2 µM] | Potency [1] | activity change, negative = inhibition [2] -8.76% [at 17.2 µM] and -13.1% [at 17.2 µM] | activity, negative = inhibition [14] 4.76% [at 17.2 µM] and 8.92% [at 17.2 µM] | Potency [3] > 20.6 µM and > 46 µM | Potency [4] > 20.6 µM and > 46 µM | Potency [5] | Potency [6] | Potency [7] | activity change, negative = inhibition ([12]; at 25.7 µM (top of the series)) -1.27% and -2.91% | activity change, negative = inhibition ([12]; at 57.5 µM (top of the series)) 0.0973% | Potency [11]

COc1ccc2[nH]cc(CCNc3ncnc4ccc(-c5ccccc5C#N)cc34)c2c1
-13.6%: max response [12, 21]
active: Potency [1] 3.98 µM | Potency [9] 2 µM
-10.8%: max response [12, 22]
inactive: Potency [15] > 11.4 µM | activity change, negative = inhibition [13] -21.6% | activity change, negative = inhibition [2] 29.2% | activity, negative = inhibition [14] -19.5% | Potency [3] > 46 µM | Potency [4] > 46 µM | Potency [5] | Potency [7] | Potency [10] | activity change, negative = inhibition ([12]; at 57.5 µM (top of the series)) 4.54% | Potency [16] | Potency [17] | Potency [18] | Potency [19]

COc1ccccc1CNc1ncnc2ccc(-c3ccccc3C#N)cc12
16.4%: max response [12, 21]
inactive: Potency [15] > 11.4 µM | activity change, negative = inhibition [13] -13.9% | activity change, negative = inhibition [2] 1.75% | activity, negative = inhibition [14] -23% | Potency [3] > 46 µM | Potency [4] > 46 µM | Potency [5] | Potency [7] | activity change, negative = inhibition ([12]; at 57.5 µM (top of the series)) -1.18% | Potency [11] | Potency [16] | Potency [17] | Potency [18] | Potency [19]
14.7%: max response [12, 22]
active: Potency [1] 1.26 µM | Potency [9] 3.98 µM

CCCNC(=O)N1N=C(c2ccc(N)cc2)c2cc3c(cc2[C@H]1C)OCO3
active: Potency [1] 3.98 µM | Potency [9] 1.26 µM
inactive: Potency [3] > 46 µM | Potency [4] > 46 µM | Potency [7] | outcome [8]

CCCCCC/C=C\CCCCCCCc1cccc(O)c1C(=O)O
7.08%: max response [12, 21]
17.7%: max response [12, 22]
inactive: Potency [9] | Potency [10] | outcome [20] | activity change, negative = inhibition ([12]; at 57.5 µM (top of the series)) 8.36%
active: Potency [11] 79.4 µM
